This is part of a sample that, as a whole, favours compounds with a hit. Of some 83,000 tested, about 20% had one in any assay.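 Values shown are percent growth following 48 h exposure of cells in 96-well plates to a single concentration of compound; below 10 was considered active.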 A number with no mark means an inactive call. The source made the active and inactive calls.

The subject of the test is MDA-MB-435 melanoma. As to the kind of experiment: NCI-60 one-dose screen, 48 h (100 = growth as untreated, 0 = no growth, -100 = all killed). As to conditions: 10 µM unless noted. The method, then: Growth inhibition of the MDA-MB-435 human Melanoma tumor cell line is measured as a screen for anti-cancer activity. Cells are grown in 96 well plates and exposed to the test compound for 48 hours. Compounds are tested at a single concentration, which is 10^-5 M for most compounds. The reported endpoint is percent growth (GI% or GIPRCNT), where numbers from 0 - 100% represent growth inhibition, and numbers from -100% - 0 represent cell death. For example, a value of 40 represents 60% growth inhibition. A value of 0 means no net growth occurred over the course of the experiment. A value of -40 indicates 40% of cells at the beginning of the experiment died by the end of the experiment. A value of -100 means all cells are dead at the end of the experiment.
NCI-60 Human Tumor Cell Lines Screen was performed using the standard one-dose NCI protocol, which is described in more detail at https://dtp.cancer.gov/discovery_development/nci-60/default.htm.
Compounds with GIPRCNT values below 10 were considered active. Activity score was based on GIPRCNT using the following formula: […]
Score is 0 for GIPRCNT values of 100 or above, 50 for GIPRCNT values of 0, and 100 for GIPRCNT values of -100.
As for `C[C@]12CC[C@H]3[C@@H](C[C@@H]4N=C(c5ccc(O)cc5)S[C@@]45C[C@H](O)CC[C@]35C)[C@@H]1CC[C@@H]2O`, the growth was 92%.
Turning to `CCC1CN1P(=O)(OCCOC)N1CC1CC` (stereo not given), the growth is 98.9%.
For the compound `Cc1cccc(N(C)c2cccc3c2C(=O)[Se]C3)c1C`, the growth is 78%.
Turning to `O=CN1N=C(c2ccc3c(c2)OCO3)CC1c1sc(N(CCCl)CCCl)nc1Cl` (stereo not given), the growth was 97.6%.
On to `O=C(/C=C/c1ccccc1)N[C@@H](CO)Cc1cnc[nH]1`, for which the growth was 113%.
In the case of `O=C1NC(=S)NC(=O)C1=Cc1ccccc1`, the growth was 124%.
As for `Oc1ccc2c3c1O[C@H]1c4[nH]c5ccccc5c4C[C@@]4(O)C(C2)N(CC2CC2)CC[C@]314`, the growth is 100%.
For `O=CN1N=C(c2ccccc2)CC1c1sc(N(CCCl)CCCl)nc1Cl` (stereo not given), the growth was 99.2%.
With `N#C[Se]CCN1C(=O)C2C(C1=O)[C@H]1C=C[C@@H]2S1` (stereo not given in full), the growth is -39.2% (active).
In the case of `C[CH2][Pb]([CH2]C)([CH2]C)[O]C(=O)c1ccc(N)cc1`, the growth was -72.9% (active).
Regarding `CN1CC2CCC(C1)C2=O`, the growth was 97.7%.
Take `CC(C)N=C(NC(C)C)N1CC1`: the growth is 103%.
In the case of `CC1(C)N=C(N)N=C(N)N1c1ccc(OCCCCOc2ccc(S(=O)(=O)F)cc2)c(Cl)c1` it was 16.8%.
In the case of `N#CC1=C(N)Oc2cc3c(cc2C1c1cccs1)OCO3` (stereo not given) it was -7.43% (active); in that of `O=S(=O)(c1ccc(Cl)cc1)C(Cl)(Cl)Cl`, -14.8% (active).
`ClCCN(CCCl)c1nc(Cl)c(C2CC(c3ccccc3)=NN2c2ccccc2)s1` (stereo not given): the growth is 103%.
`O=C(O)c1[nH]c(=O)[nH]c(=O)c1F`: the growth was 74.7%.
For the compound `C/C1=C/C(=O)O[C@@H]2C[C@@H](CC[C@H](C)/C=C\C=C\CC1)O[C@@](OCCc1ccccc1)([C@@H]1CSC(=O)N1)C2`, the growth is 16.7%.
Then `O=C(O)CNC(=O)c1ccccc1`, with 100%.
In the case of `Nc1cccc2c1Oc1ccccc1O2` it was 105%.
`CC[C@@H](C)/C=C(C)/C=C/C(=O)c1c(O)c(-c2ccc(O)cc2)cn(O)c1=O`: the growth is 24.1%.
Consider `COc1cc(/C=C\c2cc(OC)c(OC)c(OC)c2)cc(N/C=C\C(=O)c2ccc(OC(F)(F)F)cc2)c1OC`, for which the growth is -42.2% (active).
Consider `Oc1c(Br)cc(Br)cc1Br.[Cu+2]`, for which the growth is 105%.
In the case of `O=C(CCl)NCNC(=O)CCl` it was 93.9%.
Regarding `CC(C)OC(=S)[S-].[Au+].c1ccc([PH+](c2ccccc2)c2ccccc2)cc1`, the growth is 30.3%.
As to `COc1cc(C2CC(=O)Nc3nc(N)[se]c32)c(OC)c2c1OCO2` (stereo not given), the growth was 99%.
For the compound `Cc1cc(CCl)c(C)cc1CCl`, the growth was 76.5%.
Then `CCC[CH2][Sn]1([CH2]CCC)[O]C(=O)c2cccc([N+](=O)[O-])c2C(=O)[O]1`, with -99.2% (active); and `CC1(C)N=C(N)N=C(N)N1c1ccc(CNC(=O)Nc2ccc(S(=O)(=O)F)c(Cl)c2)c(Cl)c1`, with 13.5%; and `CC(=O)O[C@H]1CC[C@H]2[C@@H]3CC[C@H]4CC=C(C)C[C@]4(C)[C@H]3CC[C@]12C`, with 106%.
As for `O=C(CF)N(O)c1ccc(/C=C/c2ccccc2)cc1`, the growth is 72.3%.
For `O=C(O)c1cccc(CCl)c1`, the growth is 104%.
Take `O=C(CCF)c1ccc(O)cc1`: the growth is 104%.
With `CC[C@H](C)[C@H](NC(=O)Nc1ccccc1)C(=O)N(C)[C@H](C[C@@H](OC(C)=O)c1nc(C(=O)N[C@@H](Cc2ccccc2)C[C@H](C)C(=O)OC)cs1)C(C)C`, the growth was -36.7% (active).
In the case of `CCCCOC(=O)c1ccccc1C(=O)O.CCCCOC(=O)c1ccccc1C(=O)O.[Cu+2]` it was 105%; in that of `NC(=O)C(Cl)Cl`, 103%; in that of `Nc1ccc([N+](=O)[O-])c2c1Oc1ccccc1O2`, 106%.
In the case of `CNC(=O)O/N=C(/C)c1ccc(Cl)cc1` it was 98.3%; in that of `COc1cc(CNCCc2ccc(Cl)cc2)cc(OC)c1O`, -4.7% (active).
Regarding `[Br][Pb]([c]1ccccc1)([c]1ccccc1)[c]1ccccc1`, the growth is -98.6% (active).

Source of the values: PubChem BioAssay (NCI).
